Assay outcomes from PubChem BioAssay.
A selection: hits, their analogues and other compounds. The true share with any hit is near 5.2%.
Bst PK mod – modulators of Bacillus stearothermophilus pyruvate kinase | purified pyruvate kinase, luminescence ATP production; ribose 5-phosphate activator present at AC10 | Potency, µM | 51,000 compounds, 1.2% hits | AID 361; in the data active = potency below about 11 µM; inconclusive = mostly about 12 µM to 25 µM;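 the screen sought inhibitors and activators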;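 also: scaled between full activation by ribose 5 phosphate and full inhibition by luteolin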
HEK293 cAMP cs – raises cAMP in parental HEK293 cells, TSHR agonist counter-screen | parental HEK293 CNG cAMP sensor, membrane potential fluorescence | Potency, µM (series often up to 57.1 µM), without a hit: at the highest dose activation, hits mostly activators | 73,000 compounds, 2.5% hits | AID 938; also: % of control where 0% means no effect; nearly all actives have a fitted effect of over 55% in size
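Counterscreen for endogenous-receptor signalling: CNG-channel HEK 293 cells report cAMP rise by membrane depolarization. After 60 min dye equilibration with 100 uM RO 20-1724, compounds incubated 30 min before bottom-read fluorescence at 590 nm.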
FLuc inh – firefly luciferase inhibition; P08659; purified firefly luciferase, luminescence, 8 min; Potency, µM (series often up to 57.1 µM), without a hit: top-dose activity change, negative = inhibition, usual class: inhibitors; 72,000 compounds, 2.2% hits; AID 411; also: % is scaled to controls: 0 for no effect and ±100 for the full control effect; nearly all actives have a fitted effect of over 40% in size
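Firefly luciferase (PKLight detection mix) with 10 uM ATP in pH 7.2 imidazole buffer (KCl, MgCl2, Tween 20, BSA). Compounds tested across a concentration series (qHTS). Luminescence read after 8 min at ambient temperature.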
TSHR ag – activates the human thyroid stimulating hormone receptor; P16473; HEK293-CNG-TSHR cells (CNG channel as cAMP sensor), membrane potential dye, cAMP; Potency, µM (top dose mostly 57.1 µM), for inactives: at the highest dose activation, hits mostly activators; 73,000 compounds, 0.48% hits; AID 926; active = well fitted activation curve with a large enough effect in the main read-out, with a control signal flat, not every such curve was filed as active; inconclusive = small, poorly fitted or top-dose-only effect, or a change in a side signal; inactive = no such curve, though single readings can be large or run the other way; % of control where 0% means no effect;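 also: the control signal comes from parental cells without the receptor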
Target sequence (P16473 whole entry, looked up): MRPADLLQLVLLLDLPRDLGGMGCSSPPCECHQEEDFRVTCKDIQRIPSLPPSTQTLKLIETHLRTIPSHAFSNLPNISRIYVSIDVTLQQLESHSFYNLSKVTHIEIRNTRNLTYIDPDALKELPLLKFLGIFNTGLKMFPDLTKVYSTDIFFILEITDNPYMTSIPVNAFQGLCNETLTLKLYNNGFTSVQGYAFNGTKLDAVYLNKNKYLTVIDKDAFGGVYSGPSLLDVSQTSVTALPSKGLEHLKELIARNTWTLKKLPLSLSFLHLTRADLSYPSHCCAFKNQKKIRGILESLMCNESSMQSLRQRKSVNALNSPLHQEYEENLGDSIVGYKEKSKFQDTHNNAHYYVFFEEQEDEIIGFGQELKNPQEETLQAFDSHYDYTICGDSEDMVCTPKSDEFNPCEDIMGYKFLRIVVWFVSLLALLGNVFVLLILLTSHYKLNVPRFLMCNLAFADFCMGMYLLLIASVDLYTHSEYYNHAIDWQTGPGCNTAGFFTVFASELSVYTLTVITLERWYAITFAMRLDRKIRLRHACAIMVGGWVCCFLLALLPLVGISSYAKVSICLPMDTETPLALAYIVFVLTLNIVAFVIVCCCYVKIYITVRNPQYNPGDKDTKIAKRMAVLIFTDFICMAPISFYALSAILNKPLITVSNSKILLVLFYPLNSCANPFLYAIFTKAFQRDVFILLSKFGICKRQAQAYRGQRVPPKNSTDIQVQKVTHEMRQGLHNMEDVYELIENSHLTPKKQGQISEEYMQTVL
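HEK 293 cells stably expressing TSHR and a cAMP-gated CNG channel; parental CNG-only cells as counterscreen. Cells preloaded 60 min with membrane potential dye plus 100 uM RO 20-1724, then compound 30 min; fluorescence read at 590 nm.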
* = called active by the depositor; i = inactive; u = inconclusive; x = no result shown; ! = repeats disagree; [ ] = dose if it differs, or a comment. Unless noted, calls follow the shape of the dose curve; as a rule, active = well fitted curve in the direction sought with a large enough effect; inconclusive = small, poorly fitted or top-dose-only effect, or another doubt; inactive = no such curve, though single readings can be large; an effect the other way counts as inactive or inconclusive. Potency is read from the fitted curve at half-maximal effect.

SMILES	Bst PK mod	HEK293 cAMP cs	FLuc inh	TSHR ag
O=C(NCCc1ccccc1)C1CCN(S(=O)(=O)N2CCCC2)CC1	>57	25.1µM*	0.3%	u
Cc1ccc(C(C(=O)NC2CCCC2)N(Cc2ccc(F)cc2)C(=O)c2csnn2)o1 (stereo unspecified)	>57	15.8µM*	-1.2%	u
CCOC(=O)c1sc(NC(=O)c2c(C)nn(Cc3ccccc3)c2C)cc1C	x	22.4%	5.01µM*	1.7%
CCc1cc(C(C)=O)c(O)cc1OCCCCCC(C)(C)c1nn[nH]n1	x	20µM*	x	u
COc1cccc(-c2nn(C)c3sc(C(=O)N4CCOCC4)cc23)c1	x	2.6%	-0.5%	3.6%
O=C1Nc2ccc(S(=O)(=O)N3CCCC3)c3ccc(S(=O)(=O)N4CCCC4)c1c23	>57	-27.2%	4.6%	-4.0%
O=C(NC1CC1)c1c[nH]c2ccc(S(=O)(=O)Nc3cccc(C(F)(F)F)c3)cc2c1=O	>57	3.5%	0.9%	-1.1%
COc1ccc(Cc2nc(-c3ccc(Br)o3)no2)cc1OC	x	27.2%	-5.7%	x
Cc1ccccc1N=C(N)Nc1ccccc1C	x	15.8µM*	0.3%	u
CN(C)c1nc(NCc2ccccc2)nc(Oc2ccc(=O)[nH]n2)n1	>57	12.1%	1.5%	20µM*
Cc1ccc(-c2nc(CS(=O)(=O)CC(=O)N3CCCCCC3)c(C)o2)cc1	x	u	-1.8%	u
Cn1c(C(=O)NCc2cccnc2)cc2sccc21	>57	3.6%	-6.0%	-3.3%
CCc1ccc2oc(-c3cc(N)cc(C)c3O)nc2c1	3.55*	-14.3%	2.51µM*	-38.5%
CC(C)c1ccc(S(=O)(=O)N2CCN(C(=O)c3cccc(F)c3)CC2)cc1	>57	20µM*	0.2%	u
CC(C)(Oc1ccc(-c2ccco2)cc1)C(=O)O	x	u	-0.6%	u
Cc1ccc(-n2c(C)cc(C(=O)CSc3nncs3)c2C)cc1	i	25.1µM*	25.1µM*	u
O=C(Nc1nncs1)c1ccc(S(=O)(=O)c2ccccc2)cc1	>57	-1.1%	3.5%	1.5%
Cc1cc(C)c(C)c(OCc2nc(-c3cccnc3)no2)c1	>57	28.9%	5.7%	x
O=C(c1ccc(Cl)s1)N1CCc2ccccc21	x	27.2%	12.6µM*	15.8µM*
C=C(c1cccc2ccccc12)P(=O)(O)O	0.175*	10.8%	5.4%	10.2%
COc1cc2c(cc1OC)C(C(=O)O)C(c1cc(Br)c(O)c(OC)c1)N(C)C2=O (stereo unspecified)	>57	5.7%	-4.4%	4.6%[11.4 µM]
CN(C)c1ncnc2ccc(-c3cccnc3)cc12	x	15.2%	0.6%[2.29 µM]	4.0%
COCCOC(=O)C1=C(C)NC2=C(C(=O)CC(C)(C)C2)C1c1cccnc1 (stereo unspecified)	>57	9.0%	1.6%	-0.8%
COC(=O)[C@@]1(Cc2ccc(F)cc2)[C@H]2c3cc(C(=O)N4CCCC4)n(CCO)c3C[C@H]2CN1C(=O)c1ccccc1	x	19.7%	x	13.3%
O=C(Nc1ccc(Cn2nnc3ccccc32)cc1)c1ccco1	>57	6.2%	-2.6%	9.6%
SMILES	Bst PK mod	HEK293 cAMP cs	FLuc inh	TSHR ag
COc1ccc(-c2cc(C(F)F)n3ncc(C(=O)NCC4CCCO4)c3n2)cc1 (stereo unspecified)	x	7.94µM*	0.3%	u
C(=C\c1ccccc1)/CSc1nnc(-c2ccccn2)n1Cc1ccco1	>57	20µM*	-1.2%	u
CCCN1C=CC(=C2C(=O)c3ccccc3C2=O)C=C1	x	-7.8%	0.159µM*	-7.3%
COc1ccc(NC(=O)c2cccc(-n3cnnn3)c2)cc1	>57	6.5%	-4.7%	-3.8%
CCCc1nc2ccccc2c(=O)n1NC(=O)c1c(O)c2cccc3c2n(c1=O)CCC3	>57	9.4%	2.7%	8.5%
Cc1c(/C(O)=C2\C(=O)C(=O)N(CCCN(C)C)C2c2ccccc2)cnn1-c1ccccc1 (stereo unspecified)	>25.6	x	-9.8%[25.5 µM]	x
CCOc1cc(CN2CCSCC2)ccc1O	x	0.0316µM*	1.0%	u
O=C(Nc1cnc2ccccc2c1)N1CCCCC1	x	3.5%	10µM*	3.2%
O=C(c1cccc(F)c1)N1C2C=CC(C2)C1(C(F)(F)F)C(F)(F)F (stereo unspecified)	>57	23.2%	1.1%	25.1µM*
COc1ccc(C(=O)c2oc3ccc(OC)cc3c2N)cc1	x	1.3%	10µM*	-23.1%
Cc1ccc(S(=O)(=O)N2CCN(C)CC2)cc1-c1nnc2c3ccccc3c(C)nn12	>57	1.7%	1.2%	3.98µM*
Cc1ccc(S(=O)(=O)Nc2ccc3c(c2)ncn3C(C)(C)C)cc1	x	8.0%	1.5%	3.5%
COCCNC(=O)c1noc2c1CCc1cc(OC)ccc1-2	x	10.4%	12.6µM*	-0.3%
